Results from PubChem BioAssay (NCI).
This is part of a sample that, as a whole, favours compounds with a hit. Of some 79,000 tested, about 15% had one in any assay. Active and inactive are the calls of the source. No stated cut-off is given here; in the data, active means growth inhibition above about 70%; inactive means the rest.

How the values were obtained:
[1] = NCI Yeast Anticancer Drug Screen. Data for the rad50 strain (AID 155);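 further: 0% = growth of vehicle-only cultures of the same strain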; conditions: S. cerevisiae rad50 strain growth inhibition, stronger effect = higher value
Procedure, shortened: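 Genetically altered yeast (DNA repair pathway); compound treatment; growth inhibition vs vehicle ctrl.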

[2] = NCI Yeast Anticancer Drug Screen. Data for the mec2-1 strain (AID 157); conditions: S. cerevisiae mec2-1 strain, stronger effect = higher value
Procedure, shortened: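 Test agents were screened against the mec2-1 yeast strain, with defined DNA repair or cell cycle alteration. Growth was scored as inhibition against vehicle-only controls.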

[3] = NCI Yeast Anticancer Drug Screen. Data for the sgs1 mgt1 strain (AID 161);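 further: 0% = growth of cultures given vehicle only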; conditions: S. cerevisiae sgs1 mgt1 strain, stronger effect = higher value
Procedure, shortened: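 Read-out: growth inhibition vs vehicle controls. Cells: mutant yeast strain deficient in DNA damage repair.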

[4] = NCI Yeast Anticancer Drug Screen. Data for the cln2 rad14 strain (AID 165);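 further: 0% = growth equal to vehicle treated cultures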; conditions: S. cerevisiae cln2 rad14 strain, stronger effect = higher value
Procedure, shortened: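 Growth of compound-exposed yeast (cln2 rad14 genotype) measured and expressed as inhibition relative to vehicle.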

[5] = NCI Yeast Anticancer Drug Screen. Data for the bub3 strain (AID 167); conditions: S. cerevisiae bub3 mutant strain, stronger effect = higher value
Procedure, shortened: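 Yeast carrying a defined mutation is treated with each compound, and growth is compared with that of vehicle-exposed cells to give inhibition.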

[6] = NCI Yeast Anticancer Drug Screen. Data for the mlh1 rad18 strain (AID 175); conditions: S. cerevisiae mlh1 rad18 strain growth inhibition, stronger effect = higher value
Procedure, shortened: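 In this whole-cell yeast screen, a strain with altered DNA damage repair is challenged with compound, and its growth is measured against matched vehicle-treated controls.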

[7] = at 5.0 µM (retest, dose inferred, filed as 0.5)
[8] = at 50.0 µM (retest, dose inferred, filed as 5.0)

Measured: growth inhibition

Cc1ccc(S(=O)(=O)n2c3c(c4ccccc42)CCN2C(=O)C(S(=O)(=O)c4ccccc4)=CCC32)cc1 (stereo not given)
active: [1]; [8] 97% | [1]; at 50.0 µM 94.6% | [2]; [7] 71% | [2]; [8] 98% | [2]; at 50.0 µM 95.7% | [3]; [7] 74% | [3]; [8] 98% | [3]; at 50.0 µM 97.5% | [4]; [7] 71% | [4]; [8] 98% | [4]; at 50.0 µM 97.9% | [5]; [8] 97% | [5]; at 50.0 µM 97.5% | [6]; [7] 78% | [6]; [8] 97% | [6]; at 50.0 µM 95.8%
inactive: [1]; [7] 65% | [5]; [7] 29%

COc1ccc2c(c1)CC[C@@H]1[C@@H]2CC[C@]2(C)/C(=N/OCCN3CCCCC3)CC[C@@H]12
active: [1]; [8] 97% | [1]; at 50.0 µM 76.3% | [2]; [8] 98% | [2]; at 50.0 µM 71.2% | [3]; [8] 97% | [3]; at 50.0 µM 86.8% | [4]; [8] 96% | [4]; at 50.0 µM 78.7% | [5]; [8] 98% | [5]; at 50.0 µM 79.8% | [6]; [7] 80% | [6]; [8] 98% | [6]; at 50.0 µM 83%
inactive: [1]; [7] 60% | [2]; [7] 56% | [3]; [7] 33% | [4]; [7] 20% | [5]; [7] 33%

CCC(CC)(C(=O)Nc1ccc2c(c1)c(=O)c1ccccc1n2C)C(=O)Nc1ccc2c(c1)c(=O)c1ccccc1n2C
inactive: [1]; [7] 7% | [2]; [7] -3% | [3]; [7] -25% | [4]; [7] -4% | [5]; [7] -10% | [5]; at 50.0 µM 61.2% | [6]; [7] -6%
active: [1]; [8] 97% | [1]; at 50.0 µM 97% | [2]; [8] 86% | [2]; at 50.0 µM 77.7% | [3]; [8] 71% | [3]; at 50.0 µM 70.8% | [4]; [8] 75% | [4]; at 50.0 µM 73% | [5]; [8] 78% | [6]; [8] 92% | [6]; at 50.0 µM 95.7%

c1ccc2c(c1)Nc1ccccc1[P+]21c2ccccc2Nc2ccccc21
inactive: [3]; at 50.0 µM 59.4%
active: [1]; [7] 98% | [1]; [8] 99% | [1]; at 50.0 µM 82.8% | [2]; [7] 99% | [2]; [8] 99% | [2]; at 50.0 µM 98.8% | [3]; [7] 99% | [3]; [8] 99% | [4]; [7] 99% | [4]; [8] 99% | [4]; at 50.0 µM 84.3% | [5]; [7] 99% | [5]; [8] 99% | [5]; at 50.0 µM 98.7% | [6]; [7] 99% | [6]; [8] 99% | [6]; at 50.0 µM 98.6%

COc1c2occc2c(OC)c2c(C)c(C(=O)OCCN3CCOCC3)oc12
inactive: [1]; [7] -1% | [1]; [8] 31% | [1]; at 50.0 µM 64% | [2]; [7] -3% | [2]; [8] 5% | [2]; at 50.0 µM 50.3% | [3]; [7] -4% | [3]; [8] 43% | [3]; at 50.0 µM 28.1% | [4]; [7] -4% | [4]; [8] 2% | [4]; at 50.0 µM 19.4% | [5]; [7] 1% | [5]; [8] 56% | [5]; at 50.0 µM 58.1% | [6]; [7] -5% | [6]; [8] 54% | [6]; at 50.0 µM 66.2%

CSc1nc(SC)c2cnn(Cc3ccccc3)c2n1
inactive: [1]; [7] -16% | [1]; [8] 21% | [1]; at 50.0 µM -7.1% | [2]; [7] -1% | [2]; [8] -15% | [2]; at 50.0 µM 4.9% | [3]; [7] -15% | [3]; [8] 25% | [3]; at 50.0 µM 9.7% | [4]; [7] -11% | [4]; [8] -4% | [4]; at 50.0 µM 2.35% | [5]; [7] -8% | [5]; [8] 18% | [5]; at 50.0 µM 1.3% | [6]; [7] 18% | [6]; [8] 7% | [6]; at 50.0 µM 16.9%

CC(=O)OC12CC(C(F)(F)F)(C(F)(F)F)OC1(OC(C)=O)CC(C(F)(F)F)(C(F)(F)F)O2 (stereo not given)
inactive: [1]; [7] 1% | [1]; [8] 15% | [1]; at 50.0 µM 49.5% | [2]; [7] -8% | [2]; [8] 48% | [2]; at 50.0 µM 29.8% | [3]; [7] 4% | [3]; [8] 66% | [3]; at 50.0 µM 50.2% | [4]; [7] 18% | [4]; [8] 56% | [5]; [7] 7% | [5]; [8] 28% | [5]; at 50.0 µM 67.1% | [6]; [7] -4% | [6]; [8] 66%
active: [4]; at 50.0 µM 71% | [6]; at 50.0 µM 86.3%

COc1ccc(C(c2cc3c(cc2O)OCO3)N2CCOCC2)cc1OC (stereo not given)
active: [1]; at 50.0 µM 77.5% | [2]; at 50.0 µM 86.5% | [3]; at 50.0 µM 96.5% | [5]; at 50.0 µM 98% | [6]; at 50.0 µM 70.7%
inactive: [1]; [7] -2% | [1]; [8] 39% | [2]; [7] -5% | [2]; [8] 59% | [3]; [7] -2% | [3]; [8] 43% | [4]; [7] 0% | [4]; [8] 12% | [4]; at 50.0 µM 67.5% | [5]; [7] -5% | [5]; [8] 41% | [6]; [7] -2% | [6]; [8] 35%

CNC(=O)OC(C)CN1c2ccccc2Sc2ccccc21 (stereo not given)
inactive: [1]; [7] -10% | [2]; [7] -21% | [3]; [7] 5% | [4]; [7] -1% | [5]; [7] 1% | [6]; [7] -11%
active: [1]; [8] 97% | [1]; at 50.0 µM 90.2% | [2]; [8] 98% | [2]; at 50.0 µM 92.2% | [3]; [8] 96% | [3]; at 50.0 µM 93.1% | [4]; [8] 93% | [4]; at 50.0 µM 90.3% | [5]; [8] 98% | [5]; at 50.0 µM 91.7% | [6]; [8] 98% | [6]; at 50.0 µM 91.4%

O=C(CCN1CCCCC1)/C(=C\c1ccc(Cl)cc1)c1ccccc1
inactive: [1]; [7] 5% | [2]; [7] 7% | [3]; [7] 37% | [4]; [7] 14% | [5]; [7] 20% | [6]; [7] 16%
active: [1]; [8] 95% | [1]; at 50.0 µM 99% | [2]; [8] 99% | [2]; at 50.0 µM 99.4% | [3]; [8] 100% | [3]; at 50.0 µM 99.3% | [4]; [8] 91% | [4]; at 50.0 µM 99.1% | [5]; [8] 98% | [5]; at 50.0 µM 99% | [6]; [8] 99% | [6]; at 50.0 µM 99.2%
